Hits are enriched below; roughly 4.7% of the tested compounds scored in any of these assays.
TROY NFkB inh: inhibitors of TROY-driven NF-kB signaling, primary screen, Q293 LMP1-TROYcd cells, NF-kB luciferase, uHTS; AID 1347056, 2019; hit rate 0.98% among 360,000; Q293 LMP1-TROYcd NF-kB luciferase reporter, 4 h; inhibition, % at 10 µM;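 active = compounds whose plate-normalised and pattern-corrected inhibition of the luciferase reporter signal at the single screening dose is 50% or more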
HSP90 refold inh: HSP90 inhibitors, primary screen, cell lysate, luminescence; Heat shock protein HSP 90 (rabbit reticulocyte lysate; luciferase refolding); Rabbit reticulocyte lysate, luciferase refolding luminescence, 3 h; inhibition, % at 5.6 µM; hit rate 0.91% among 290,000; AID 1789, 2009;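 active = inhibition above the screen-wide mean plus 3 SD, computed separately per campaign, cut at about 16% in these data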;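 also: 0% = DMSO wells and 100% = 60 µM geldanamycin wells; inhibitors lower the luminescence because luciferase stays unfolded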
HSF1 inh: HSF1 inhibitors in luciferase reporter cells, primary screen, cell-based, NIH3T3, luminescence | NIH3T3-HGL HSE-luciferase, MG132-induced, luminescence 8 h; active compounds read low | activity change, negative = inhibition, % at 7.5 µM (by protocol) | hit rate 0.77% among 300,000;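 active = more than half of replicate wells show activity change below -50%, luminescence cut by over half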;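 also: luciferase reports HSF-1 transcriptional activity via heat shock element; 0% = median of DMSO wells and -100% = zero luminescence signal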
TWEAK-Fn14 inh: inhibitors of TWEAK-Fn14 signaling, primary screen, luciferase reporter cells, uHTS; TWEAK-stimulated Fn14 reporter cells, luciferase luminescence, 8 h; inhibition, % at 10 µM; hit rate 2% among 360,000; AID 1159606, 2016; in the data active = inhibition above about 50%
LMP1 NFkB inh: EBV LMP1-driven NF-kappaB luciferase reporter inhibitors, primary screen, cell-based, luminescence, single point. LMP1-induced NF-kappaB luciferase reporter cells. inhibition, % at 12.5 µM. hit rate 0.69% among 350,000. AID 504558, 2011; in the data active = inhibition above about 41%;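 also: 0% = neutral control wells and 100% = reference inhibitor control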
HSF-1 act: HSF-1 activators, primary screen, NIH3T3-HGL cells, MG132 stress, luminescence, single point | NIH3T3-HGL HSF-1 luciferase reporter, 8 h; 100% = twice DMSO control signal | activation, % at 9 µM | hit rate 1.7% among 300,000 | AID 504408, 2011;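 active = mean replicate activation of at least 50% with a set share of replicates each reaching 50%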;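 also: 0% = median of the neutral control wells and 100% = twice that signal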
Numbers without * were called inactive; ? = inconclusive; nt = not tested or not shown.

SMILES	TROY NFkB inh	HSP90 refold inh	HSF1 inh	TWEAK-Fn14 inh	LMP1 NFkB inh	HSF-1 act
CC(=NNc1nc2ccccc2s1)c1ncccn1	-8	nt	nt	31	63*	nt
C/C=C(/C)C(=O)OC1CC(C)(C)C[C@H]2C3=CC[C@@H]4[C@@]5(C)CCC(O[C@@H]6O[C@@H](C(=O)O)[C@@H](O)C(O[C@@H]7OC[C@H](O)[C@@H](O)[C@@H]7O[C@@H]7OC(CO)C(O)[C@@H](O)[C@@H]7O)C6O[C@@H]6OC(CO)C(O)C(O)C6O)[C@@](C)(CO)[C@@H]5CC[C@]4(C)[C@]3(C)CC(O)[C@@]12CO (stereo not given in full)	0	nt	nt	-12	4	nt
c1ccc(-n2ncc3c(NCCCN4CCOCC4)ncnc32)cc1	-72	3	13	-2	-21	39
COc1ccc(NC(=O)C2Cc3c(-c4ccc(Cl)cc4)ccnc3O2)cc1OC (stereo not given)	35	nt	nt	39	nt	nt
COCCN1CSC(=S)N(Cc2ccco2)C1	12	-1	nt	-7	45*	nt
O=c1[nH]c(-c2ccccc2F)nc2c1sc(=S)n2Cc1ccccc1	58*	2	-3	61*	11	-3
Cc1ccc(NC(=O)c2ccc(OCC3CCCO3)cc2)nc1 (stereo not given)	-25	nt	24	24	-7	34
CN(C)c1ccc(C2CNC(c3ccc(Cl)c([N+](=O)[O-])c3)c3[nH]c4ccccc4c32)cc1 (stereo not given)	21	8	0	5	-5	-13
O=C(c1ccc2nccnc2c1)N1CCCC(Nc2ccc(F)c(F)c2)C1 (stereo not given)	-6	7	22	-6	-7	59*
Cc1nc(Sc2nnnn2C)c2c3c(sc2n1)CCC3	23	3	nt	78*	48*	nt
O=C(Nc1ccc2ccccc2c1)c1cc(F)c(F)cc1Cl	-42	-3	53	-54	-42	59*
O=C(COc1ccccc1)OCC(=O)N1CCCc2ccccc21	60*	nt	4	0	2	0
CC(C)C(C)N(Cc1ccc(C(=O)O)cc1)C(=O)c1ccc2ccccc2n1 (stereo not given)	-15	nt	18	-4	-4	58*
CC(=O)N(c1ccccc1)c1nnc(-c2cnc(C)cn2)s1	-43	1	18	24	-10	54*
CCN1CCCC1CN(Cc1cc2ccc(C)cc2[nH]c1=O)C(=S)Nc1ccc(OC)cc1 (stereo not given)	-14	-3	-3	1	-15	0
COc1ccccc1Nc1cc(C)nc2c(C)ccc([N+](=O)[O-])c12	2	0	8	-23	2	-18
CC1(c2nnnn2Cc2ccccc2)CCC(=O)N1Cc1cccnc1 (stereo not given)	-7	nt	nt	13	nt	nt
Cc1ccc(NC(=O)c2ncn(CCCNCC3CCCCC3)n2)cc1C	-16	nt	nt	-1	-17	nt
O=c1cc(CN(Cc2ccccc2)Cc2ccccc2)c2ccccc2o1	6	nt	nt	-3	nt	nt
Cc1ccc(NC(=O)c2cc(-c3ccco3)on2)cc1	-84	-4	7	-46	-28	27
O=C1c2ccccc2C(=O)C1c1nccc2ccccc12	55*	5	?	97*	23	-43
COC(=O)C1=CN(Cc2ccc(OC)c(OC)c2)C=C(C(=O)OC)C1c1cccc(OC)c1OC	-26	0	9	-3	-5	6
COc1ccc(-c2nc3ccccc3s2)cc1	52*	18*	nt	75*	34	nt
CCN(CC)c1ccc(/C=C2/SC(=O)N(C(C)C)C2=O)o1	2	2	142	26	0	209*
O=Cc1nccc2ccccc12	-3	nt	nt	-9	-3	nt
SMILES	TROY NFkB inh	HSP90 refold inh	HSF1 inh	TWEAK-Fn14 inh	LMP1 NFkB inh	HSF-1 act
Cc1cc[n+](CC(=O)c2cc3ccccc3oc2=O)cc1	52*	1	-3	40	3	9
Cc1ccc(CN2CCN(Cc3cc4ccccc4o3)CC2CCO)cc1 (stereo not given)	11	3	-75*	-7	-1	-82
CC1Nc2ncnc(N3CCc4ccccc4C3)c2N(Cc2ccccc2)C1=O (stereo not given)	7	nt	nt	-2	nt	nt
CCOc1ccc(CCNC(=O)C(O)c2ccccc2)cc1 (stereo not given)	1	-3	2	9	-5	-10
O=C(c1cccc(Cl)c1)N1CCN(c2ccccn2)CC1	-16	7	-4	7	-4	-15
O=S1(=O)CCN(Cc2csc(-c3cccs3)n2)CC1	-17	5	17	22	6	22
COC(=O)c1cc(Cl)ccc1NCC(N)c1ccccc1 (stereo not given)	-1	nt	nt	-13	nt	nt
COc1ccc(NS(=O)(=O)c2ccc3nc(COc4cccc5ccccc45)[nH]c3c2)cc1	38	1	-1	59*	-5	29
Cc1c(Cc2ccccc2)c(=O)oc2cc(OC(=O)c3ccccc3)ccc12	-15	1	4	-26	5	6
COc1ccc(CCNC(=O)c2cc3c(=O)n4cccc(C)c4nc3n(Cc3ccco3)c2=N)cc1OC	10	2	70	87*	-4	99*
CCCCc1c(C)c(C#N)c2[nH]c3ccccc3n2c1=O	52*	3	-17	9	6	1
CCN(CC)S(=O)(=O)c1cc(NC(=O)c2ccc3c(c2)NC(=O)C(C)S3)ccc1C (stereo not given)	67*	nt	nt	89*	7	nt
CC(=NC1CC1)c1c(-c2ccccc2)[nH]n(-c2nc3ccccc3s2)c1=O	-7	5	1	42	5	2
Cc1nc([N+](=O)[O-])c(Br)n1CC(=O)c1ccc(Br)cc1	35	0	98	22	-37	123*
C[C@H]1CN([C@@H](C)CO)C(=O)CCCn2cc(nn2)CO[C@@H]1CN(C)C(=O)NC1CCCCC1	14	nt	nt	0	nt	nt
CC(C)COc1ccc(-c2nn(-c3ccccc3)cc2/C=C2/SC(=S)N(CC(=O)O)C2=O)cc1	88*	-5	-1	-15	5	-5
O=C(/C=C/Nc1cccc([N+](=O)[O-])c1)c1ccco1	-13	-1	13	7	-42	14
O=C(NCc1cccnc1)/C(=C\c1ccc(-c2cccc(Cl)c2)o1)S(=O)(=O)c1ccccc1	78*	7	13	104*	-2	18
S=C(NC12CC3CC(CC(C3)C1)C2)N1CCOCC1	1	-2	-3	-7	3	19
O=C(Nc1nc2ccc(Cl)cc2s1)c1ccco1	7	15	10	58*	3	27
CC(=O)Nc1cccc(-c2nc3ccccc3o2)c1	-35	-2	22	-10	-6	73*
Cc1cc(C)c(C(=O)Cn2nc(C(=O)O)c3ccccc3c2=O)cc1C	7	6	15	-11	4	?
O=C(NCc1cccs1)c1ccc2sc([C@H]3C[C@H](O)[C@@H](CO)O3)nc2c1	-11	nt	nt	-12	nt	nt
